Screens: PubChem, National Center for Advancing Translational Sciences (NCATS)
Tau fluor cs: counter-screen for tau fibril formation inhibitors; tau K18 P301L Alexa594 fluorescence, heparin fibrillization; Potency, µM (highest dose often 57.7 µM), without a hit: top-dose activity change, negative = decrease; 280,000 tested, 0.93% active; also: potency is read from the fitted curve at half-maximal effect; nearly all actives have a fitted effect of over 55% in size
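Human tau K18 P301L (15 uM unlabeled, 0.24 uM Alexa 594-labeled) in 100 mM sodium acetate pH 7 with 20 uM heparin, 6 hr at 37 C. ThT 30 uM added, 1 hr ambient; Alexa 594 FP and total fluorescence read at 555/632 nm.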
Tau fibril ThT: inhibitors of human tau fibril formation, thioflavin T binding; P10636; recombinant tau K18 P301L, heparin-induced fibrillization, ThT fluorescence; Potency, µM (titrated, usually from 57.4 µM), inactives show at the top dose activity, negative = inhibition, usual class: inhibitors; 270,000 tested, 2.1% active; also: potency is read from the fitted curve at half-maximal effect; nearly all actives have a fitted effect of over 55% in size
Target sequence (P10636 561-689 P618L limits assumed): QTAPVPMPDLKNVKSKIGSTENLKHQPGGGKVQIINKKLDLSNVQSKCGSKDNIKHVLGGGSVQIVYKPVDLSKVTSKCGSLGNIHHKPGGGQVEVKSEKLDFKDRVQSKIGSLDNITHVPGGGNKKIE
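Using a mix of unlabeled (15 uM) and Alexa 594-labeled (0.24 uM) tau K18 P301L, heparin-triggered fibrillization over 6 hr at 37 C was scored by ThT fluorescence.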
Tau FP inhib: tau fibrillization inhibition (FP); K18 P301L tau heparin fibrillization, Alexa594 FP, 6 h; 280,000 tested, 0.39% active; P10636; Potency, µM (titrated, usually from 57.7 µM), inactives show top-dose activity, negative = inhibition, usual class: inhibitors; AID 1468; also: potency is read from the fitted curve at half-maximal effect; nearly all actives have a fitted effect of over 55% in size
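Quantitative HTS format: compounds meet 15 uM recombinant K18 P301L tau and Alexa 594-tau tracer in 100 mM sodium acetate pH 7; 20 uM heparin triggers fibrillization at 37 C over 6 hr; FP gives the signal.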
Coupling enz: counter-screen for Giardia aldolase inhibitors: coupling enzyme system | coupling enzyme system counterscreen, AmpLite Red fluorescence | activity change, negative = inhibition, % at 58.2 µM, hits read low | 290,000 tested, 0.67% active; in the data active = activity change below about -30%
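Activity here indicates interference with the coupling reaction, not aldolase inhibition. Compounds at 57.5 uM final met coupling enzymes for 10 min at RT; substrate and AmpLite Red detection followed, with a 525/598 nm fluorescence read after 20 min.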
The depositor's hits bear a star; ? = inconclusive; nt = no result shown; [ ] = another dose, or the depositor's remark. Only some compounds are listed: those with a hit (about 2.7% of all), similar ones and a draw of the others. Unless noted, calls follow the shape of the dose curve; as a rule, active = well fitted curve in the direction sought with a large enough effect; inconclusive = small, poorly fitted or top-dose-only effect, or another doubt; inactive = no such curve, though single readings can be large; an effect the other way counts as inactive or inconclusive. % is scaled to controls: 0 for no effect and ±100 for the full control effect.

SMILES	Tau fluor cs	Tau fibril ThT	Tau FP inhib	Coupling enz
O=C(/C(=C/c1ccc(Cl)cc1)c1nc2ccccc2[nH]1)c1ccccc1	-22%	40µM*	?	2
C=CCOC(=O)C1=C(C)NC(SCC(=O)Nc2nccs2)=C(C#N)C1c1ccc(Cl)cc1 (configuration not stated)	10µM*[quencher]	-17%	?	2
COc1cccc(OCCSc2nnc3sc4ccccc4n23)c1	-8%	?	13%	-42*
Nc1ccc(-c2cc(-c3cccc(N)c3)nc(-c3ccccc3)n2)cc1	3.5µM*[quencher]	?	1%	-1
Cc1ccc(Nc2nc(-c3sc(NC(=O)c4ccco4)nc3C)cs2)cc1	?	4µM*	12%	-4
CCN(CC)S(=O)(=O)c1ccc2c(c1)N(CC(=O)NCCCN1CCN(c3cc(C)ccc3C)CC1)C(=O)CO2	-14%	-10%	5%	nt
CCC(=O)Nc1ccc2c(c1)nc1n2CCN(C2CCCCC2)C1	-12%	?	-9%	-18
CC(=O)c1ccc(NC(=O)c2ccc3nc(-c4ccco4)c(-c4ccco4)nc3c2)cc1	?	13µM*	-14%	-30*
COc1cccc(CNC(=O)CCc2c(C)nn(-c3ccc(N4CCOCC4)nn3)c2C)c1	-8%	-12%	4%	nt
COc1ccc(C2N(c3ccccc3)CCN2c2ccccc2)cc1O	14µM*[quencher]	?	10%	-4
Cc1cccc(NC(=O)CN2C(=O)CCc3ccccc32)c1C	?	-11%	?	nt
O=C(NC(=S)NNC(=O)c1cc2ccccc2cc1O)c1ccco1	-29%	13µM*	12%	3
O=S(=O)(c1ccc(NC(=S)N/N=C/c2ccc(O)c(O)c2)cc1)N1CCOCC1	?	?	2%	-3
COc1ccccc1NC(=O)CSc1ncc2c(n1)-c1cc(Cl)ccc1N(Cc1ccccc1)S2(=O)=O	-27%	-3%	-6%	nt
CC1Cc2cc(S(=O)(=O)CCC(=O)Nc3cccc(F)c3)ccc2N1C(=O)C1CC1 (configuration not stated)	-9%	1%	0%	nt
Cc1cccc(OCCC(=O)NCC(=O)Nc2cccc(C)c2C)c1	0%	1%	6%	-35*
N=C1Sc2ccccc2C2=NCCCN12	-17%	7.1µM*	14µM*	nt
COc1cc(NC(=O)C(c2ccccc2)c2ccccc2)c(C(=O)O)cc1OC	nt	nt	nt	3
O=C(CSc1nc(-c2ccccc2)[nH]c1-c1ccccc1)Nc1ccc2c(c1)OCO2	7.1µM*[quencher]	?	2%	nt
CC1(C)C(=O)N(CC(=O)Nc2cccc(F)c2)c2ccc(S(=O)(=O)N3CCCCC3)cc21	?	4%	?	nt
CCOc1ccc(S(=O)(=O)N(C(=O)c2ccco2)c2cc3sc(=O)oc3c3ccccc23)cc1	-22%	14µM*	28µM*	-6
COc1ccc(C(C)C)cc1S(=O)(=O)NCCc1c(C)[nH]c2ccc(C)cc12	10µM*[quencher]	?	?	nt
CN1C(=O)c2ccccc2Sc2ccc(NC(=O)c3ccccc3F)cc21	-23%	-10%	-5%	nt
COc1cccc([C@@H]2Oc3ccc(Br)cc3[C@H](O)[C@H]2O)c1	-2%	-1%	7%	-1
CCN(CCNC(=O)Nc1ccc(Cl)cc1)c1ccccc1	16µM*[quencher]	?	14%	0
SMILES	Tau fluor cs	Tau fibril ThT	Tau FP inhib	Coupling enz
CCOC(=O)c1ccc(NC(=O)CN(c2ccc(C)cc2)S(=O)(=O)c2ccc(OC)cc2)cc1	-29%	7%	?	nt
CCOC(=O)c1c(N)sc(C(O)(C(F)(F)F)C(F)(F)F)c1-c1ccc(F)cc1	?	-13%	9%	nt
O=C(CC(=O)N/N=C/c1c(F)cccc1Cl)NCc1ccccc1	-5%	-8%	1%	-39*
CC1=C(Nc2ccc(C(=O)O)cc2)C(=O)c2ccccc2C1=O	nt	nt	nt	-12
CCc1ccc(NC(=O)COCc2cc(-c3ccc(F)cc3)on2)cc1	-19%	?	-14%	nt
CC(=O)Nc1ccc(-c2cc(-c3ccc(NC(C)=O)cc3)nc(-c3ccccc3)n2)cc1	-8%	15%	14µM*	-2
COC(=O)Nc1sc2c(c1C(=O)NC1CC1)CCCCCC2	-7%	-10%	2%	2
CCCOc1ccc(C(=O)Nc2ccc3c(c2)OCCO3)cc1	nt	nt	nt	1
COCC(=O)N1CCC2(CCCN(c3ccncc3)C2)CC1	nt	nt	nt	3
COc1ccc(N2C(=O)C(Cl)=C(Oc3cccc(OC)c3)C2=O)cc1	-19%	14µM*	22µM*	1
Oc1c(Br)cc(Br)cc1C=NCc1ccc(F)cc1	-7%	20µM*	?	-18
O=[N+]([O-])c1ccc(NNC(=S)Nc2ccc(F)cc2)cc1	?	13µM*	2%	0
COc1ccc(/C=N/NC(=O)c2ccc3ccccc3c2)cc1OS(=O)(=O)c1ccc(NC(C)=O)cc1	?	8%	13µM*	4
O=C1C(Cl)=C(N2CCN(Cc3ccccc3)CC2)C(=O)N1c1ccccc1	?	16µM*	25µM*	0
Cc1ccc(N2NC(C)(c3cccs3)NC2=S)cc1 (configuration not stated)	?	16µM*	-8%	0
O=C(COc1ccccc1Cl)OCc1cc(=O)n2nc(C3CC3)sc2n1	5%	2%	2%	nt
CC(=O)NC1=C(N(C)C2CCS(=O)(=O)C2)C(=O)c2ccccc2C1=O (configuration not stated)	-22%	25µM*	?	-70*
Oc1ccc(-c2cn3c(n2)SCC3)cc1O	14µM*[quencher]	10µM*	?	-20
Cc1cccc(NC(=O)CSc2nc3ccc(NC(=O)c4cccs4)cc3s2)c1	?	5%	?	nt
COc1cccc2sc(N(Cc3cccnc3)C(=O)Cc3ccccc3)nc12	-15%	-8%	1%	nt
CCCCOc1ccc2c(c1)C(=O)c1cc(O)ccc1-2	14µM*[quencher]	11µM*	?	3
Cc1ccc(/C=N/c2sc3c(c2C#N)CCCCC3)o1	-16%	?	0%	-10
O=C(c1ccco1)c1coc2c1cc(O)c1ccccc12	?	3.5µM*	-1%	-31*
COc1ccccc1CNC(=O)c1c(N)n(CCCN2CCOCC2)c2nc3ccccc3nc12	?	25µM*	-8%	-26
O=C1OCC2=C1C(c1ccc(F)cc1)Sc1ccccc1N2 (configuration not stated)	?	10%	-10%	-11
CCOC(=O)c1ccc(Oc2cn[nH]c2-c2ccc(OCC(=O)NN)cc2O)cc1	nt	nt	nt	3
Cc1ccc(-c2csc(N)n2)s1	-29%	32µM*	?	-1
COc1cc([N+](=O)[O-])ccc1-c1ccc(/C=N/NC(=O)c2ccccc2O)o1	?	1.6µM*	4%	3
COC(=O)c1ccc(C2Nc3ccc(/C(C)=N/NC(=O)C(OC)c4ccccc4)cc3C3C=CCC32)cc1 (configuration not stated)	-24%	?	-6%	nt
Cc1cc(C)cc(OCC(=O)Nc2cccc(-c3nc4ccccc4[nH]3)c2)c1	11µM*[quencher]	-14%	22µM*	nt
